Source: PubChem BioAssay
Potency and affinity values are given separately. A number with no mark means an inactive call. No rule for the calls is given here.

Assay: toxicity toward HepG2 liver cells – cell-based, plate reader, cherry-pick, antagonist series, cytotoxicity control, dose response (AID 743416);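 also: 0% = neutral control wells and -100% = positive control wells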
Conditions: series mostly up to 26 µM; activity change, negative = cytotoxicity: at the top concentration

Row | Structure (SMILES) | activity change, negative = cytotoxicity [%]
1 | C[C@H](CO)N1C[C@H](C)[C@H](CN(C)C(=O)Nc2ccccc2)OCCCC[C@H](C)Oc2ccc(NC(=O)Nc3ccccc3)cc2C1=O | -10.4
2 | Nc1ccc(-c2nc3ccc(N)cc3s2)cc1 | -15.1
3 | O=C(Nc1ccc(N2CCOCC2)c(S(=O)(=O)Nc2ccccc2Cl)c1)c1ccc(F)cc1 | -9.15
4 | O=c1cc(-c2c(F)c(F)c(F)c(F)c2F)oc2ccccc12 | 11.6
5 | CC[C@H](CO)Oc1cc(NCc2ccc(Cl)c(Cl)c2)c2ncn(C(C)C)c2c1 | -4.28
6 | O=C(Nc1ccc(NC(=O)c2ccco2)nc1)c1ccco1 | -11.6
7 | C[C@H]1CCCCO[C@@H](CN(C)C(=O)Nc2ccccc2)[C@@H](C)CN([C@@H](C)CO)C(=O)c2cc(NC(=O)NC3CCCCC3)ccc2O1 | 23.7
8 | C[C@H](CO)N1C[C@H](C)[C@H](CN(C)C(=O)Nc2ccc3c(c2)OCO3)OCCCC[C@H](C)Oc2ccc(NC(=O)C3CCCCC3)cc2C1=O | 31.6
9 | C[C@@H]1CN([C@@H](C)CO)S(=O)(=O)c2ccc(C3=CCCC3)cc2O[C@H]1CN(C)C(=O)c1ccccc1 | -18.8
10 | C[C@H](CO)N1C[C@H](C)[C@@H](CN(C)C(=O)Nc2ccc3c(c2)OCO3)Oc2c(cccc2N(C)C)C1=O | 0.337
11 | COc1ccc2[nH]c3c(c2c1)CCN1C(=O)N([C@@H](C)C(=O)NCc2ccc(C)cc2)C(=O)[C@]31C | 3.42
12 | O=C(O)c1cccc(COc2ccc(CO)cc2Cl)c1 | -0.748
13 | COCC(=O)N[C@@H]1CC[C@@H](CC(=O)NCc2ccccc2OC)O[C@@H]1CO | -8.04
